Screens as filed in PubChem BioAssay.
Only some compounds are listed: those with a hit (about 3.8% of all), similar ones and a draw of the others.
A549 tox: counter-screen for Nrf2 inhibitors: cytotoxicity in A549 cells; actives 0.16% (n = 390,000); Potency, µM (highest dose often 46 µM), inactives show at the highest dose activity change, negative = cytotoxicity, usual class: inhibitors; A549 ARE-Fluc cells, CellTiter-Fluor viability, 18-24 h; also: % is scaled to controls: 0 for no effect and ±100 for the full control effect
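A549 ARE_Fluc cells in 5% FBS OPTI-MEM were exposed to compounds in concentration-response for 18-24 h at 37 deg C. Viability was read by CellTiter-Fluor fluorescence (Ex 405/Em 525) after 30 min, before the luciferase read.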
Nrf2 inh: blocks Nrf2 signaling; A549 ARE-Fluc reporter, luciferase luminescence, 18-24 h; Potency, µM (doses to about 46 µM), inactives show at the highest dose activity change, negative = inhibition, usual class: inhibitors; actives 2.1% (n = 360,000); AID 504444; also: % is scaled to controls: 0 for no effect and ±100 for the full control effect; nearly all actives have a fitted effect of over 60% in size
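A549 ARE_Fluc cells, 5000/well, 5% FBS OPTI-MEM; compounds in dose-response, 18-24 h at 37 °C/5% CO2; CellTiter-Fluor viability read (Ex 405/Em 525), then BugLite luciferase luminescence = Nrf2 activity.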
Nrf2 activator: activates Nrf2 signaling. Potency, µM (series often up to 46.1 µM), for the others: at the top dose activation, hits mostly activators. actives 0.31% (n = 410,000). AREc32 ARE-luciferase reporter (MCF7-derived line), luminescence, 24 h; also: % of control where 0% means no effect; nearly all actives have a fitted effect of over 65% in size
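Quantitative high-throughput format: AREc32 reporter cells, 1000 per well, received compound by pin transfer and were incubated 24 hr at 37 deg C, 5% CO2, before Steady-Glo luminescence detection.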
IDH1 R132H inh: blocks human mutant IDH1 R132H enzyme. O75874. IDH1-R132H enzyme, NADPH consumption, diaphorase/resazurin fluorescence. Potency, µM (highest dose often 76.6 µM), for the others: at the top dose activity change, negative = inhibition, hits mostly inhibitors. actives 0.093% (n = 390,000); also: % is scaled to controls: 0 for no effect and ±100 for the full control effect; nearly all actives have a fitted effect of over 65% in size
Target sequence (O75874 whole entry R132H, stated change not applied): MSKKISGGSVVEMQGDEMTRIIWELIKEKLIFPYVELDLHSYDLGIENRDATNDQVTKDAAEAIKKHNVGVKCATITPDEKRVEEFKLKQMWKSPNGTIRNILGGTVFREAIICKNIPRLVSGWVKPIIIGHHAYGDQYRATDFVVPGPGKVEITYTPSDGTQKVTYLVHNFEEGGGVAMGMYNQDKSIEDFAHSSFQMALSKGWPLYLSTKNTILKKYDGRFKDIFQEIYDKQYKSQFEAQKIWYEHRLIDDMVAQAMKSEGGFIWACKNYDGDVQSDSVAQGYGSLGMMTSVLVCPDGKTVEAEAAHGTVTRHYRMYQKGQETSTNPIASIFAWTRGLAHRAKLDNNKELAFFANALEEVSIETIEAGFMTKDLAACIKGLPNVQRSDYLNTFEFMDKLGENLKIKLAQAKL
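IDH1-R132H (0.5 ug/mL dispensed) in pH 7.5 Tris buffer was preincubated 30 min with compound, then given a substrate mix of 0.016 mM NADPH and 2 mM alpha-KG for 80 min at room temperature; remaining NADPH was read by diaphorase/resazurin fluorescence.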
ELG1 repair inh: inhibitors of ELG1-dependent DNA repair in HEK293T cells; HEK293T ELG1-luciferase reporter, luminescence, 16 h; DNA damage induced by 5-fluorouridine; Potency, µM (series often up to 46.1 µM), for inactives: top-dose activity change, negative = inhibition, usual class: inhibitors; actives 2.3% (n = 330,000); also: % is scaled to controls: 0 for no effect and ±100 for the full control effect; nearly all actives have a fitted effect of over 55% in size
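Quantitative HTS, concentration-response format. 2,000 cells/well co-treated with 5-fluorouridine and compound, 16 hr in 5% CO2 at 37 °C; ONE-Glo luminescence read after 30 min.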
Active calls of the source: *. Calls follow the shape of the dose curve; as a rule, active = well fitted curve in the direction sought with a large enough effect; inconclusive = small, poorly fitted or top-dose-only effect, or another doubt; inactive = no such curve, though single readings can be large; an effect the other way counts as inactive or inconclusive. Potency is read from the fitted curve at half-maximal effect.

For c1ccc(-c2nc(-c3ccc(-c4ccon4)s3)no2)cc1 the results were A549 tox 11.0%, Nrf2 inh inconclusive, Nrf2 activator 10.1%, IDH1 R132H inh 3.2% and ELG1 repair inh inconclusive.
CCC(=O)N1CCc2cc(Br)cc(S(=O)(=O)N3CCC(C(=O)NC(C)(C)C)CC3)c21 was read as A549 tox 1.0%, Nrf2 inh -4.2%, Nrf2 activator -0.6%, IDH1 R132H inh -4.8% and ELG1 repair inh 7.3µM*.
Screening Cc1ccc(NC(=O)c2nc[nH]c2C(=O)NCCCCCCNC(=O)c2[nH]cnc2C(=O)Nc2ccc(C)cc2)cc1 returned A549 tox -7.4%, Nrf2 inh inconclusive, Nrf2 activator 0.1%, IDH1 R132H inh -3.5% and ELG1 repair inh inconclusive.
CC(C)c1ccc(NC(=O)Nc2nc(C(N)c3ccccc3Cl)cs2)cc1 (stereo not given) was read as Nrf2 activator -2.3%.
`Cc1cccc(N(C(=O)CCC(=O)Nc2cc(C)on2)C(C(=O)NC2CCCC2)c2cccnc2)c1` (stereo not given) gave A549 tox -8.3%, Nrf2 inh -4.5%, Nrf2 activator -0.3%, IDH1 R132H inh -26.5% and ELG1 repair inh -10.8%.
Screening COc1ccc(OC)c(Nc2cc(C)nc3ccccc23)c1 returned A549 tox -13.6%, Nrf2 inh -12.1%, Nrf2 activator 0.3%, IDH1 R132H inh 3.0% and ELG1 repair inh 20.6µM*.
O=C(Nc1ccc(F)cc1)N(Cc1ccco1)Cc1cc2cc3c(cc2[nH]c1=O)OCO3 was read as A549 tox -27.0%, Nrf2 inh inconclusive, Nrf2 activator 8.1%, IDH1 R132H inh -1.0% and ELG1 repair inh 23.1µM*.
`COc1ccc(NC(=O)c2ccncc2)cc1S(=O)(=O)N1CCCCC1` gave Nrf2 activator 1.3% and IDH1 R132H inh 13.3%.
For COc1ccc(CN(C(=O)/C=C/C(=O)c2ccc(OC)cc2O)C(C(=O)NC2CCCCC2)c2ccncc2)cc1 (stereo not given) the results were A549 tox -12.0%, Nrf2 inh 9.7%, Nrf2 activator 10.0%, IDH1 R132H inh 0.7% and ELG1 repair inh 16.4µM*.
For O=C(NCCC1=CCCCC1)c1ccc(=O)oc1 the results were A549 tox -19.4%, Nrf2 inh inconclusive, Nrf2 activator 13.4%, IDH1 R132H inh 4.7% and ELG1 repair inh inconclusive.
`COc1cc(C(=O)Oc2c(CN3CCOCC3)cc(Cl)c3cccnc23)cc(OC)c1OC` gave A549 tox -3.6%, Nrf2 inh 8.7%, Nrf2 activator inconclusive, IDH1 R132H inh 5.9% and ELG1 repair inh inconclusive.
Cc1cc(/C=C2\SC(=Nc3ccccc3)NC2=O)c(C)n1-c1ccc(S(N)(=O)=O)cc1 was read as A549 tox 8.2µM*, Nrf2 activator 4.3%, IDH1 R132H inh -23.1% and ELG1 repair inh 11.2µM*.
`COC(=O)c1scc(-c2ccc(C)cc2)c1S(=O)(=O)N1CCN(c2cccc(Cl)c2)CC1` gave A549 tox 11.6%, Nrf2 inh -22.0%, Nrf2 activator -0.1% and IDH1 R132H inh -22.5%.
For COc1ccc(NC(=O)CSc2nnc(-c3ccccc3)n2Cc2ccco2)c(OC)c1 the results were A549 tox -4.1%, Nrf2 inh -18.9%, Nrf2 activator 0.1%, IDH1 R132H inh 1.6% and ELG1 repair inh 13µM*.
O=c1cc(-c2cccs2)oc2ccc(Cl)cc12 was read as A549 tox -5.1%, Nrf2 inh inconclusive, Nrf2 activator 11.2µM*, IDH1 R132H inh 2.6% and ELG1 repair inh inconclusive.
CCCCC(=O)Nc1ccc(C(=O)OCc2cc(=O)n3ccsc3n2)cc1 was read as A549 tox -0.8%, Nrf2 activator 6.5% and IDH1 R132H inh 5.5%.
